The campaign covered roughly 47,000 compounds. About 140 (0.3%) were called active. Shown is part of a subset that was picked to be rich in actives. Values without a mark were called inactive. No stated cut-off is given here; in the data, active means inhibition above about 30%; inactive means the rest.
Each molecule was assayed against Ubiquitin carboxyl-terminal hydrolase 7 (Homo sapiens) (UniProt Q93009) (assay: blocks human USP7 ubiquitin-rhodamine cleavage (AID 1645854)). Conditions: purified USP7, Ub-rhodamine cleavage fluorescence; at 20 µM; hits give high values.
Chain of Ubiquitin carboxyl-terminal hydrolase 7 (Homo sapiens) (Q93009 whole entry, looked up): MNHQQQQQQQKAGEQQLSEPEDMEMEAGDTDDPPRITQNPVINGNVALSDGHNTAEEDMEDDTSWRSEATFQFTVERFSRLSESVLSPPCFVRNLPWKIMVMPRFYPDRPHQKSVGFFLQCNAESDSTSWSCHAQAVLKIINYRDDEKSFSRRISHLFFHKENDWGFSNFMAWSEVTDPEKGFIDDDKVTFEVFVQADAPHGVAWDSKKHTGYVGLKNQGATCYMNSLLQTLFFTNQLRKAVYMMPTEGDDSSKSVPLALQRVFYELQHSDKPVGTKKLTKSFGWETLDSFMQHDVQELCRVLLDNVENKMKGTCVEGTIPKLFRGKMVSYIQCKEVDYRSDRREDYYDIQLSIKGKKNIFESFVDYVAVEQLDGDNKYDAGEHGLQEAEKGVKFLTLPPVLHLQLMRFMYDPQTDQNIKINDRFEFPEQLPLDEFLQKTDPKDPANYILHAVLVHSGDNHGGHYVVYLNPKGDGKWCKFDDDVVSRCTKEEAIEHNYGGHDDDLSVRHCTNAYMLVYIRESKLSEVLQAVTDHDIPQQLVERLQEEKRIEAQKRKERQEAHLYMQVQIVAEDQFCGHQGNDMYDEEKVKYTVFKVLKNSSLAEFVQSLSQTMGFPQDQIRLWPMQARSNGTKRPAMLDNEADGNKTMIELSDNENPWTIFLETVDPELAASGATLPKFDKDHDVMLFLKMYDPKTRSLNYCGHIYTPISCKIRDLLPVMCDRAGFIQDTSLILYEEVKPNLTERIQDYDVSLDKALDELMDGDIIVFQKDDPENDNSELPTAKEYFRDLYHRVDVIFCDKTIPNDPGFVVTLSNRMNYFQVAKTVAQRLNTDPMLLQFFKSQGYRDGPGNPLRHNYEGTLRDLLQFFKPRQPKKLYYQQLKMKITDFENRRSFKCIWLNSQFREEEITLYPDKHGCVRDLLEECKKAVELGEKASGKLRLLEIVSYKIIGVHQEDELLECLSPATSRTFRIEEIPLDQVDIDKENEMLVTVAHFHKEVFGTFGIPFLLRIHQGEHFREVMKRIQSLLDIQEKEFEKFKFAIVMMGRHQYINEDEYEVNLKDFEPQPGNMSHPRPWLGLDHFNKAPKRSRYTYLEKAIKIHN

| Structure (SMILES) | inhibition |
| --- | --- |
| O=C(CC1(O)C(=O)N(CCc2ccccc2)c2ccc(Cl)cc21)c1ccc2c(c1)OCCO2 (stereo not given) | 5.91% |
| OCCN1CCN(CC(O)COCCOc2ccc(Cl)cc2)CC1 (stereo not given) | 6.76% |
| COc1ccccc1CNC(=O)c1nc(N2CCSCC2)c2cn(C)nc2n1 | -2.16% |
| Cc1cc(C(=O)N2CCCC2c2ccccc2C)on1 (stereo not given) | 0.669% |
| Cc1csc(C2(NC(=O)Cc3cc(C)on3)CCCC2)n1 | -8.11% |
| CC(C)CCN1C[C@H]2CCN(C(=O)c3cnccn3)CC[C@H]2S1(=O)=O | -4.49% |
| O=C(Nc1ccc(-c2nc3cnccc3o2)c(O)c1)c1ccc(-c2ccccc2)cc1 | 5.05% |
| Cc1nc(CN2CCn3c(CNC(=O)C4CC4)cnc3C2C)cs1 (stereo not given) | -127% |
| O=C(CSc1ncnc2c1sc1cccc(F)c12)N1CCCCCC1 | -136% |
| CN(Cc1ccccn1)C(=O)c1cc(-c2ccn(C)n2)n2ccccc12 | -10.8% |
| COc1ccc(Cl)cc1NC(=O)C1CC(=O)NC(Nc2ccccc2)=N1 (stereo not given) | -1.4% |
| COc1ccc(C2CC(=O)n3nc(-c4cccc(C)c4)nc3S2)cc1 (stereo not given) | 0.741% |
| CCOc1ccc(NC(=O)Cn2c(=O)n(CCC(=O)N3CCc4ccccc4C3)c(=O)c3ccccc32)cc1 | 3.17% |
| NC(=O)c1c(NC(=O)c2ccccc2Oc2ccccc2)sc2c1CCN(Cc1ccccc1)C2 | -143% |
| O=C(Nc1nc(-c2ccc3c(c2)CCN3C(=O)c2ccccc2F)cs1)c1cccnc1 | 26.5% |
| COc1ccc(C2C3CCCCC3(O)CCN2C(=O)/C=C/c2cc(OC)c(OC)c(OC)c2)c(OC)c1 (stereo not given) | 2.72% |
| Cc1ccc(C)c(N(C)C(=O)c2cccc3c2SCCC3=O)c1 | -2.51% |
| CC(C)n1ncc2c(C(=O)NCc3ccccc3CN(C)C)cc(C3CC3)nc21 | -0.227% |
| C=C1CCC2[C@](C)(CCC[C@]2(C)C(=O)OC)[C@H]1CCc1ccoc1/C=C/C(=O)O (stereo not given in full) | 37.2% (active) |
| O=C(NCc1ccncc1)c1nc(-c2ccc(N3CCCCC3)nc2)no1 | -95.1% |
| COc1cc2c(c(OC)c1OC)-c1ccc(N3CCN(Cc4ccccc4)CC3)c(=O)cc1[C@@H](NC(C)=O)CC2 | -1.92% |
| CC1=NOC(CNS(=O)(=O)c2cc(C)ccc2C)C1 (stereo not given) | -0.759% |

| Structure (SMILES) | inhibition |
| --- | --- |
| Cc1nc2nc(NCc3ccccc3)[nH]n2c(=O)c1CCC(=O)N1CCCCC1C (stereo not given) | 2.27% |
| Cc1cc(C)n2nc(C(=O)N3CCCC(Cc4[nH]ncc4C)C3)cc2n1 (stereo not given) | -0.00929% |
| C=C1Nc2ccccc2C(=O)N1c1cccc(NC(=O)c2ccc(F)cc2)c1 | 1.49% |
| COc1cc(C(=O)Nc2ccc(-c3nc4cnccc4o3)cc2)cc(OC)c1OC | 5% |
| COc1ccccc1CNc1ccc2c(cc1=O)[C@@H](NC(C)=O)CCc1cc(OC)c(OC)c(OC)c1-2 | -13.3% |
| COc1cccc(CN2CCCC2c2noc(C3CC3)n2)c1 (stereo not given) | 0.378% |
| COCCNc1nn2c(-c3ccc4ccccc4c3)cnc2s1 | 1.48% |
| CC1(C)Cc2c(c(-c3ccco3)nc3sc4c(SCCCc5ccccc5)ncnc4c23)CO1 | 56.7% (active) |
| Cc1cc(O)c2c(C)c(CC(=O)N3CCC[C@H]3C(=O)O)c(=O)oc2c1 | 0.928% |
| O=C1CCCC2=C1C(c1ccc(O)cc1)n1ncc(C(=O)Nc3ccccc3)c1N2 (stereo not given) | 1.67% |
| CC1CCC(NC(=O)C2(C)Cc3ccccc3C(=O)N2Cc2ccccc2)CC1 (stereo not given) | -18.1% |
| COc1ccc(CC(=O)N2CCC3(CC2)OC(C(=O)NCC(C)C)Cn2ccnc23)cc1 (stereo not given) | -0.841% |
| Cc1cc(CN2CCN(S(C)(=O)=O)CC(C(=O)N(C)C)C2)no1 (stereo not given) | 0.0126% |
| COC(=O)c1ccccc1NC(=O)c1nc(-c2ccccc2)oc1C | -0.0638% |
| COc1cc(C(=O)N[C@@H]2C(=O)Nc3c(c(C)nn3C)[C@H]2c2cccc(Cl)c2)cc(OC)c1OC | -9.37% |
| Cc1ccc(-c2cn3ccn(-c4ccc(C)cc4C)c(=O)c3n2)cc1 | 6.15% |
| Cn1ccc(-c2cc(C(=O)NCCc3ccccn3)c3ccccn23)n1 | 0.582% |
| Cc1ccccc1CNC(=O)CCc1nc2ccccc2c(=O)n1C | -6.78% |
| Cc1ccccc1COC(=O)C1CCN(C2=NS(=O)(=O)c3ccccc32)CC1 | -0.994% |
| Cc1cnc(C(=O)N2CC[C@@H]3[C@H]2CCCC(=O)N3Cc2ccccc2C(F)(F)F)cn1 | -3.69% |
| O=C1NC2(CCN(C(=O)Cc3ccc(F)cc3)CC2)N=C1c1ccc(Cl)cc1 | -39.3% |
| Cc1cc(O)c(=O)cc2c1C[C@H]1CC(C)(C)/C=C/C[C@@]3(C)Oc4cc(=O)c(O)cc(C)c4C[C@@H]3C[C@H](O)[C@]1(C)O2 | 32.8% (active) |

| Structure (SMILES) | inhibition |
| --- | --- |
| CCC(=O)NC(=NCCc1c[nH]c2ccc(Cl)cc12)Nc1nc(C)cc(C)n1 | 6.43% |
| CSc1cccc(NC(=O)CCn2c(=O)c3cccn3c3ccccc32)c1 | 5.36% |
| Cc1cn(C)c(C2CCCN2C(=O)c2cc(C)nc3onc(C)c23)n1 (stereo not given) | -2.53% |
| C=C1CCC2[C@](C)(CCC[C@]2(C)C(=O)OC)[C@H]1CCc1ccoc1CNCC(=O)O (stereo not given in full) | 1.95% |
| Cc1cnc(C2COCCN2C(=O)c2c(C(C)C)noc2C)[nH]1 (stereo not given) | 4.99% |
| COc1ccc(Cn2c(=O)[nH]c3cc(C(=O)N4CCC(C(N)=O)CC4)ccc3c2=O)cc1 | -1.91% |
| Cc1cccc(S(=O)(=O)N(CC(=O)N(C)Cc2ccccc2)Cc2ccccc2)c1 | -0.03% |
| Cc1c(S(=O)(=O)Nc2ccccc2F)cc(C(=O)N2CCCCC2)n1C | 5.73% |
| O=C(COc1ccccc1-c1nnc(-c2ccccc2)o1)Nc1cc(F)ccc1F | 5.06% |
| Cc1csc2nc(COc3ccccc3NC(=O)c3ccccc3)cc(=O)n12 | -2.52% |
| Cn1cc(C2=CCN(S(=O)(=O)c3cccc4cccnc34)CC2)c2cccnc21 | -2.34% |
| CCc1ccc(-n2c(=O)c3ccccc3n(CC(=O)NCCC3=CCCCC3)c2=O)cc1 | 8.71% |
| COc1ccccc1NC(=O)CSc1nc2ccccc2n1S(=O)(=O)c1ccc(Br)cc1 | -6.03% |
| COc1ccc(OC)c(-c2cc(C(=O)N3C[C@@H]4C[C@@]5(C)[C@H](CCC[C@@H]35)N4)[nH]n2)c1 | 1.2% |
| CC(C)Cc1cc(-c2nn3c(-c4ccccc4Cl)nnc3s2)n[nH]1 | 7.86% |
| O=C(Cc1ccccc1)Nc1ccc(-c2nc3cnccc3o2)c(O)c1 | 31.5% (active) |
| Cc1ccc(C(=O)N2CC(=O)N(Cc3ccc(Cl)cc3)CC(O)C2)cc1 (stereo not given) | -42.1% |
| CNS(=O)(=O)c1ccc(CNC(=O)c2cc(-c3ccc(C)cc3)no2)cc1 | 4.58% |
| O=C(NCC1CC1)c1ccc2ccc(N3CCN(c4ncccn4)CC3)n2c1 | -17.3% |
| COc1c(O)c2c3c(c1O)C(=O)[C@@]1(O)C(=C3C(C)=CC2=O)O[C@@H](C)C1(C)C | -76.3% |
| CN1C(=O)C2CCCCN2c2ccc(C(=O)NC3CCCC3)cc21 (stereo not given) | -1.37% |
| Cc1ccc(NS(=O)(=O)c2cc(-c3[nH]ncc3C(=O)N3CCCC3)oc2C)cc1F | -40.8% |

| Structure (SMILES) | inhibition |
| --- | --- |
| Cc1cccc(NC(=O)CCc2nnc3ccc(NCc4ccc5c(c4)OCO5)nn23)n1 | -2.6% |
| C[C@H](NC(=O)[C@@H]1Cc2c([nH]c3ccccc23)C2c3ccccc3C(=O)N21)C(=O)NC1CC1 (stereo not given in full) | -18.8% |
| O=C(Nc1ccc2c(c1)CCC2)N1CC2CN(S(=O)(=O)c3ccccc3)CC(C1)O2 | -2.8% |
| Cc1ccccc1Nc1nccc(C2CCCN(C(=O)C3(c4ccccc4)CC3)C2)n1 (stereo not given) | -0.199% |
| O=C1[C@H]2Cc3c([nH]c4ccccc34)CN2C(=O)CN1CC(O)c1ccccc1 (stereo not given in full) | -145% |
| Cc1cccc(C(C)C)c1NC(=O)c1ccc(OCc2ccccc2)cc1 | 0.214% |
| O=C(CCc1ccccc1)N1C[C@@H]2OCC(=O)N(C3CCOCC3)[C@H]2C1 | 10.2% |
| CC1(C2CCN(C(=O)NC3CCCCC3)CC2)NC(=O)NC1=O (stereo not given) | 2.45% |
| CCc1cnc(N2CCC3(CCN(C(=O)c4cccnc4)C3)CC2)nc1 | 1.31% |
| Cc1ccccc1NC(=O)N1CCC(CC(=O)N2CCCCC2)CC1 | 5.39% |
| CCCN(C(=O)c1cccc2c1SCCC2=O)c1ccc(F)cc1 | -4.01% |
| O=C1CC(CNS(=O)(=O)c2cccc(Cl)c2)CN1c1ccccc1 (stereo not given) | -3.38% |
| O=C(C1CCN(c2cnc3nccnc3c2)CC1)N1CCN(C2CCCCC2)CC1 | -29.4% |
| CCOC(=O)C1(C)C=C(Nc2ccc(C(=O)O)c(O)c2)C(=O)N1c1ccccc1 (stereo not given) | -4.45% |
| COc1c2c(cc3c1C(c1nnnn1-c1ccc(C)cc1C)N(C)CC3)OCO2 (stereo not given) | 10.7% |
| COc1ccc(C(=O)NC(C(=O)OCC(=O)c2ccc(C)cc2)C(C)C)cc1OC (stereo not given) | 3.56% |
| CCOC(=O)c1noc2nc(C)n(Cc3nc(-c4ccccc4)oc3C)c(=O)c12 | 1.79% |
| Cc1ccc(-c2nc(Cn3nnc(C(=O)O)c3C)c(C)o2)cc1 | 1.5% |
| CCCCCCSc1ncnc2c1sc1nc(-c3ccccc3)c3c(c12)CC(C)(C)OC3 | 1.19% |
